Reference: publication PMC7862700, “An all-to-all approach to the identification of sequence-specific readers for epigenetic DNA modifications on cytosine”

What was measured:
Assay in all cases: DAPPL (digital affinity profiling via proximity ligation, sequencing); 10 mM Tris-HCl pH 7.5, 50 mM NaCl, 1 mM DTT, 4% glycerol, room temperature, 30 min; GST-TFs on glutathione beads, 16-mer random dsDNA library, 0.1% formaldehyde crosslink after washing; high values mean tight binding
[1] = biological target: T1, FLI1 (Homo sapiens, UniProt Q01543 1-452); conditions: protein: recombinant; tags: N-terminal GST; dsDNA, one strand shown
T1 sequence: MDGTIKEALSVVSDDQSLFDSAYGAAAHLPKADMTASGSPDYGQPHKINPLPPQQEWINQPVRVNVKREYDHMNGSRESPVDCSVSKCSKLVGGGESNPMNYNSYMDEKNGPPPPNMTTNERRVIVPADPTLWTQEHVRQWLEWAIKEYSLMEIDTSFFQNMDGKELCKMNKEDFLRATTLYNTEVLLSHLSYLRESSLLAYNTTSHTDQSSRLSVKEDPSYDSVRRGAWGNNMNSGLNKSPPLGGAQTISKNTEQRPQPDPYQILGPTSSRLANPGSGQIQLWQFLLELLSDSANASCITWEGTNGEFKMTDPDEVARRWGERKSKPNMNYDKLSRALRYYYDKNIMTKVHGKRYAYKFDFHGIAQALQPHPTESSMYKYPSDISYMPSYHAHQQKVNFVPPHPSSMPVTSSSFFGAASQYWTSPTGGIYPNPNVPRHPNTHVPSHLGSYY
Summary of the method: (§1)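 Sequencing on an Illumina NextSeq500 followed washing, crosslinking with 0.1% formaldehyde, proximity ligation (BsaI/T4 ligase, 1 h, 37 °C) and PCR amplification of pools that had been incubated for 30 min at room temperature with 200 nmole of a random double-stranded 16-mer DNA library in Tris/NaCl/DTT/glycerol buffer. Each pool held DNA-barcoded human transcription factors, expressed in yeast as GST fusions and captured on glutathione beads, plus a tag-only sample. Binding signal is a hexamer's read frequency for a factor divided by its frequency in the tag-only sample.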

[2] = biological target: T2, ELK1 (Homo sapiens, UniProt P19419 1-428); conditions: protein: recombinant; tags: N-terminal GST; dsDNA, one strand shown
T2 sequence: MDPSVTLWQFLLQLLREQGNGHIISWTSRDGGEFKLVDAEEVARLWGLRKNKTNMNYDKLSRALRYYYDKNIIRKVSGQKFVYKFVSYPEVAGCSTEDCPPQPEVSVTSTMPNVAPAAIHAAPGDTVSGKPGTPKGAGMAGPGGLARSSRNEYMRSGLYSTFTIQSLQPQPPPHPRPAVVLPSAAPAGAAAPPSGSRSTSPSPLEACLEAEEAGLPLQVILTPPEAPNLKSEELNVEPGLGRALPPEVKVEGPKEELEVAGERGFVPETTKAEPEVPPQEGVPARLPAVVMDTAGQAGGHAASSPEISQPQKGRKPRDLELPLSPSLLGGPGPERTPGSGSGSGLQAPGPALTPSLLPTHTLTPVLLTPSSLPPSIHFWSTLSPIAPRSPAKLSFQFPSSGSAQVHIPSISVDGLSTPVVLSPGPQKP
Summary of the method: as §1

[3] = biological target: T3, GABPA (Homo sapiens, UniProt Q06546 1-454); conditions: protein: recombinant; tags: N-terminal GST; dsDNA, one strand shown
T3 sequence: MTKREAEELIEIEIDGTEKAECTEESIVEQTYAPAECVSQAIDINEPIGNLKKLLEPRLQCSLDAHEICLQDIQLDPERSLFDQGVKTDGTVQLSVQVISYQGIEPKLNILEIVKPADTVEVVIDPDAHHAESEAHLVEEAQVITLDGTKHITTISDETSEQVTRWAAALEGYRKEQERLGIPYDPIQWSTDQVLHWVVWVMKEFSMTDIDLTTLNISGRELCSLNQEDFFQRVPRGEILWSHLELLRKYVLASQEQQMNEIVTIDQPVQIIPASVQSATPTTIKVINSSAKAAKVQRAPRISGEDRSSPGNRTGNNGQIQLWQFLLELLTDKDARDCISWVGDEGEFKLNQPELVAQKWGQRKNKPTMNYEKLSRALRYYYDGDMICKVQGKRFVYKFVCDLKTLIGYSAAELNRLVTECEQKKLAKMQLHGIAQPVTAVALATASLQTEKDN
Summary of the method: as §1

[4] = biological target: T4, ERG (Homo sapiens, UniProt P11308 1-479); conditions: protein: recombinant; tags: N-terminal GST; dsDNA, one strand shown
T4 sequence: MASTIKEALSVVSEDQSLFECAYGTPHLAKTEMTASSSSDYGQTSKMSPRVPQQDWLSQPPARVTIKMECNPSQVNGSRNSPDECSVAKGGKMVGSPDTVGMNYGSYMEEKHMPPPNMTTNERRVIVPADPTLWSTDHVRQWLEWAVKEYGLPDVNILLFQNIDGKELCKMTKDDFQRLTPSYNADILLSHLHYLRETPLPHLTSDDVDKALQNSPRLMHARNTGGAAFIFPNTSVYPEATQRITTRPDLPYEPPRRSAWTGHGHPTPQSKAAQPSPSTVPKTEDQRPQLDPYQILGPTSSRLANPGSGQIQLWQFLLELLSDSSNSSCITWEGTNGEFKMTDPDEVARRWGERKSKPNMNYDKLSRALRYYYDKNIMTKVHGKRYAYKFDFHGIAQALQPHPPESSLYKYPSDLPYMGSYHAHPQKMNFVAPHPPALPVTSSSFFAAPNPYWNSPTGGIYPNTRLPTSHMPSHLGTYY
Summary of the method: as §1

[5] = biological target: ELF1 (Homo sapiens, UniProt P32519 1-619); conditions: protein: recombinant; tags: N-terminal GST; dsDNA, one strand shown
ELF1, sequence (P32519 whole entry): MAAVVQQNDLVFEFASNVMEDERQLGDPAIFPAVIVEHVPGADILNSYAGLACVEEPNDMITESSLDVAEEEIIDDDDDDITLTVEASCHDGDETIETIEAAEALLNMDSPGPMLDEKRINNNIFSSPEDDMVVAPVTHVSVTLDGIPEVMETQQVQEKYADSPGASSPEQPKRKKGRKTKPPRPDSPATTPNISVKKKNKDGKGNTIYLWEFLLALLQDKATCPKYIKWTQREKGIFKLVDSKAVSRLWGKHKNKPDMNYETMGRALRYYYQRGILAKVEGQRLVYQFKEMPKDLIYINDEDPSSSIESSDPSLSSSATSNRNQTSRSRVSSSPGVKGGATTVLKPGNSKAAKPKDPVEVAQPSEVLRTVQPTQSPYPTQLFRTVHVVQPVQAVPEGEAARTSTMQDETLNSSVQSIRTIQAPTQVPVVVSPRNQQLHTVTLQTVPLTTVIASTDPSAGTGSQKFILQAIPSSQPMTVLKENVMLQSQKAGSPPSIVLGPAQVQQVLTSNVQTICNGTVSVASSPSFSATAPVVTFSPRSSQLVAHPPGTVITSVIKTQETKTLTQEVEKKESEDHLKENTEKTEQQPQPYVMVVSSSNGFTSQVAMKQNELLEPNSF
Summary of the method: as §1

[6] = biological target: T5, EHF (Homo sapiens, UniProt Q9NZC4 1-300); conditions: protein: recombinant; tags: N-terminal GST; dsDNA, one strand shown
T5 sequence: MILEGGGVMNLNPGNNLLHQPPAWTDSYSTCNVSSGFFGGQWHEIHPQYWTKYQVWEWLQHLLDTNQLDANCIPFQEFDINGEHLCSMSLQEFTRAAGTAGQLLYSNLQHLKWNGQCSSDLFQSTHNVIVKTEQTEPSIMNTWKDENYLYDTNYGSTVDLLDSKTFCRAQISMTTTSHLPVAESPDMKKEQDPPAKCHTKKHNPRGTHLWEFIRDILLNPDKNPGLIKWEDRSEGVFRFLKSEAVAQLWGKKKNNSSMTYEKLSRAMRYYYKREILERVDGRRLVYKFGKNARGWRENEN
Summary of the method: as §1

[7] = biological target: SPI1 (Homo sapiens, UniProt P17947 1-270); conditions: protein: recombinant; tags: N-terminal GST; dsDNA, one strand shown
Summary of the method: as §1

[8] = biological target: SPIB (Homo sapiens, UniProt Q01892 1-262); conditions: protein: recombinant; tags: N-terminal GST; dsDNA, one strand shown
SPIB, sequence (Q01892 whole entry): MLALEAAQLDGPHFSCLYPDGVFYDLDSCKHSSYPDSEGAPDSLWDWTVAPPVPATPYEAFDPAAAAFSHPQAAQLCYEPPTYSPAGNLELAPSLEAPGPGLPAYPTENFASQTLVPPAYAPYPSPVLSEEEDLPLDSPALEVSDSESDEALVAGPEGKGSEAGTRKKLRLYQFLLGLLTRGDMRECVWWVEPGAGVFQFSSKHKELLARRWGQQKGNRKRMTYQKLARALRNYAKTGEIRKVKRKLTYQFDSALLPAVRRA
Summary of the method: as §1

[9] = biological target: T6, ELK3 (Homo sapiens, UniProt P41970 1-407); conditions: protein: recombinant; tags: N-terminal GST; dsDNA, one strand shown
T6 sequence: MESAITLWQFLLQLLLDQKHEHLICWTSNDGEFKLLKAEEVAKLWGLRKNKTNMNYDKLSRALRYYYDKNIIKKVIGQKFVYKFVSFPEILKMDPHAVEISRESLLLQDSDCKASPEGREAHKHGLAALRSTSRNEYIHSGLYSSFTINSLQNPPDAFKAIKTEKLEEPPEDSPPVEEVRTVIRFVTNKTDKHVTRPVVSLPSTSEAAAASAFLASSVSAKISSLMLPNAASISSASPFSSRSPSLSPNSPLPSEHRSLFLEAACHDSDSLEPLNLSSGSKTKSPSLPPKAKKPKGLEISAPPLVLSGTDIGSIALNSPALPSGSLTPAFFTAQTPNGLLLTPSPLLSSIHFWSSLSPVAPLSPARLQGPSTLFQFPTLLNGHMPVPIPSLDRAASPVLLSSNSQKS
Summary of the method: as §1

[10] = biological target: T7, FEV (Homo sapiens, UniProt Q99581 1-238); conditions: protein: recombinant; tags: N-terminal GST; dsDNA, one strand shown
T7 sequence: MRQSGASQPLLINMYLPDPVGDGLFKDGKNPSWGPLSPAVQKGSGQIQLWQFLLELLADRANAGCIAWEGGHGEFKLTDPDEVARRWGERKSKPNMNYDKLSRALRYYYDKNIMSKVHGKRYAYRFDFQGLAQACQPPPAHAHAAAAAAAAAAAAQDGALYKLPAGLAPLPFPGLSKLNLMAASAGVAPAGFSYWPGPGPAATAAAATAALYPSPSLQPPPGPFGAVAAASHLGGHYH
Summary of the method: as §1

[11] = biological target: ETV5 (Homo sapiens, UniProt P41161 1-510); conditions: protein: recombinant; tags: N-terminal GST; dsDNA, one strand shown
ETV5, sequence (P41161 whole entry): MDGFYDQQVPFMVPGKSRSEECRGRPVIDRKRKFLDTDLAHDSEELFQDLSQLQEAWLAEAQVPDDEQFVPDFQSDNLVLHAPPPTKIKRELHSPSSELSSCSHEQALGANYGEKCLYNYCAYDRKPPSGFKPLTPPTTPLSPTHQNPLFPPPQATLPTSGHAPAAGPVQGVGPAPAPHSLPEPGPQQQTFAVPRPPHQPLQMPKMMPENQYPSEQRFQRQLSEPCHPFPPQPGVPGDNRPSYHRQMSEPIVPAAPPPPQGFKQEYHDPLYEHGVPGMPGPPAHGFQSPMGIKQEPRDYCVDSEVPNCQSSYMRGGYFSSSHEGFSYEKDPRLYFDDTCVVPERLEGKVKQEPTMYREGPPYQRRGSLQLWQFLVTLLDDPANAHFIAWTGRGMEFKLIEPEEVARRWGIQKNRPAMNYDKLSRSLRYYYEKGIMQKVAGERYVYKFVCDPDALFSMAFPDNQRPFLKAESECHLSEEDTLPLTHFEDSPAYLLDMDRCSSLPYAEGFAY
Summary of the method: as §1

[12] = biological target: HSF1 (Homo sapiens, UniProt Q00613 1-529); conditions: protein: recombinant; tags: N-terminal GST; chain copies: 3; dsDNA, one strand shown
HSF1, sequence (Q00613 whole entry): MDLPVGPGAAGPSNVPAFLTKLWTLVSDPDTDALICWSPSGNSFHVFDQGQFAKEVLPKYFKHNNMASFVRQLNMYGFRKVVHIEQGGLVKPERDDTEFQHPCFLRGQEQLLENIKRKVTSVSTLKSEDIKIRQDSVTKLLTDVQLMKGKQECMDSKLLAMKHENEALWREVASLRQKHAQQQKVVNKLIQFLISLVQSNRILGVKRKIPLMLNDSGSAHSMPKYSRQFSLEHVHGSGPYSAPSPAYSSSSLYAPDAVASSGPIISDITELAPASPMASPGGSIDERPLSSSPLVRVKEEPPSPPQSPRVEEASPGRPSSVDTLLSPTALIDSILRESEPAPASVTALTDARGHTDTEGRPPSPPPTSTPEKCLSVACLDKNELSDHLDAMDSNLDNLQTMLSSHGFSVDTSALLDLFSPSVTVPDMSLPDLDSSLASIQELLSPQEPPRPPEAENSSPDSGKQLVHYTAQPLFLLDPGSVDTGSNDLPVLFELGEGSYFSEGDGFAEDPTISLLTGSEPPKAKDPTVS
Summary of the method: as §1

[13] = biological target: T8, SPIC (Homo sapiens, UniProt Q8N5J4 1-248); conditions: protein: recombinant; tags: N-terminal GST; dsDNA, one strand shown
T8 sequence: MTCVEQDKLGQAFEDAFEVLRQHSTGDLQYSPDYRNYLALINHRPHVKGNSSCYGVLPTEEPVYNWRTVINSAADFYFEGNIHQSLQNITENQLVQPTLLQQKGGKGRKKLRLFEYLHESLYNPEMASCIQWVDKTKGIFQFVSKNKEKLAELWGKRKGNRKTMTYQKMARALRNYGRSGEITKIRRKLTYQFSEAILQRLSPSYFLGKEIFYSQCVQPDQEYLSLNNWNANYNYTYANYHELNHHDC
Summary of the method: as §1

[14] = biological target: ELF4 (Homo sapiens, UniProt Q99607 1-663); conditions: protein: recombinant; tags: N-terminal GST; dsDNA, one strand shown
ELF4, sequence (Q99607 whole entry): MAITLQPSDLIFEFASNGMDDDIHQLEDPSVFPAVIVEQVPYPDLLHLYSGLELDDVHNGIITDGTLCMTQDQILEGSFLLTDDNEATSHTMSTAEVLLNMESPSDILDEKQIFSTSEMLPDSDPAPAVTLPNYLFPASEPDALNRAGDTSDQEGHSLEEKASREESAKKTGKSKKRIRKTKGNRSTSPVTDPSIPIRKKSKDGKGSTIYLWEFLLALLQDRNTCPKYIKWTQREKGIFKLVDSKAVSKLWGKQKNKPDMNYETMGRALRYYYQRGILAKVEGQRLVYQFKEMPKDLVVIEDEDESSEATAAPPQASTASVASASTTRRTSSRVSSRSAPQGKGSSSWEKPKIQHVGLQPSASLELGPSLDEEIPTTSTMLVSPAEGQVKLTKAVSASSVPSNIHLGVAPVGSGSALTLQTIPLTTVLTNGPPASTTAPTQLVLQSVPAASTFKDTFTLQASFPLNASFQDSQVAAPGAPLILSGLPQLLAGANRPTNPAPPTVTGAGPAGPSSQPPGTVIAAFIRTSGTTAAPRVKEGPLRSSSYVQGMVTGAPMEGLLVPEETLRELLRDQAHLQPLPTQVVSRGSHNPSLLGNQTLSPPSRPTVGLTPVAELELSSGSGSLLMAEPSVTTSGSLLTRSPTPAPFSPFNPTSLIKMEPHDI
Summary of the method: as §1

[15] = biological target: T9, ELK4 (Homo sapiens, UniProt P28324-2 1-405); conditions: protein: recombinant; tags: N-terminal GST; dsDNA, one strand shown
T9 sequence: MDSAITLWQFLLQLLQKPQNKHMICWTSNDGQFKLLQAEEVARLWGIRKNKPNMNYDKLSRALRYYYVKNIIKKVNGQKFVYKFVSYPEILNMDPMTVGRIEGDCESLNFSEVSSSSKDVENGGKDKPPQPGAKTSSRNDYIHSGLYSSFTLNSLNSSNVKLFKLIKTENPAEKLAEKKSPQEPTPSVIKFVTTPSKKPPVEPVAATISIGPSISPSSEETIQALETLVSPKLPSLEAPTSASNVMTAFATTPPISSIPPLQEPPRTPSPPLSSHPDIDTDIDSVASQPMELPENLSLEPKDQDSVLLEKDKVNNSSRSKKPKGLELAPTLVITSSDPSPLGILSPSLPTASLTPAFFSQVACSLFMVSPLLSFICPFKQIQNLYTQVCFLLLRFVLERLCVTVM
Summary of the method: as §1

[16] = biological target: T10, ETV2 (Homo sapiens, UniProt O00321 1-342); conditions: protein: recombinant; tags: N-terminal GST; dsDNA, one strand shown
T10 sequence: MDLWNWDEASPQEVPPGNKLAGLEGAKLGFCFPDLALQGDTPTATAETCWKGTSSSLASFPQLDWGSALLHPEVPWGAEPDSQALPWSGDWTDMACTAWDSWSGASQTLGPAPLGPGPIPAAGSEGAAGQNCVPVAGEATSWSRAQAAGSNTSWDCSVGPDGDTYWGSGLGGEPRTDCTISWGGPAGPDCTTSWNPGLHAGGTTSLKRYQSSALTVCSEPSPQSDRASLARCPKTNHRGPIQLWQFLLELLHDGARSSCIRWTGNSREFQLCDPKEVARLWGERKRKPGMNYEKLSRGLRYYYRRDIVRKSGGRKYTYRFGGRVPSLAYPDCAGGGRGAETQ
Summary of the method: as §1

[17] = biological target: T11, ELF3 (Homo sapiens, UniProt P78545 1-371); conditions: protein: recombinant; tags: N-terminal GST; dsDNA, one strand shown
T11 sequence: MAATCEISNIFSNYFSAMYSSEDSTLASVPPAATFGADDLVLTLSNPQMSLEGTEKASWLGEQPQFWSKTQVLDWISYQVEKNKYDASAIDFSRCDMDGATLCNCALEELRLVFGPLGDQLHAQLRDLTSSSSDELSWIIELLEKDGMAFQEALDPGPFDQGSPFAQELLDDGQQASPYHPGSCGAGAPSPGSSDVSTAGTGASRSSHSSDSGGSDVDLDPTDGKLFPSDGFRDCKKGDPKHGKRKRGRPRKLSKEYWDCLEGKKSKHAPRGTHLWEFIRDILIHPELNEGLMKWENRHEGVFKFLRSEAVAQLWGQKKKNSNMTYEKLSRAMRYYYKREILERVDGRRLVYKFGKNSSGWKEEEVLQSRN
Summary of the method: as §1

[18] = biological target: CRX (Homo sapiens, UniProt O43186 1-299); conditions: protein: recombinant; tags: N-terminal GST; dsDNA, one strand shown
CRX, sequence (O43186 whole entry): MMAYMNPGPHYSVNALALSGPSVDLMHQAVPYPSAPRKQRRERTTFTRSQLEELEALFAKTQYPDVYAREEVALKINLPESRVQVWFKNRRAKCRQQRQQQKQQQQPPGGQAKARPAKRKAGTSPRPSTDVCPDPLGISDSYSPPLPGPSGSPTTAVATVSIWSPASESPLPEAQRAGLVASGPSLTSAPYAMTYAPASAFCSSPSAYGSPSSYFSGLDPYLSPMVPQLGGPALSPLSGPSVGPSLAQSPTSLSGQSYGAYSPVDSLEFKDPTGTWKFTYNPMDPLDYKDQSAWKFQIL
Summary of the method: as §1

[19] = biological target: ETV1 (Homo sapiens, UniProt P50549 1-477); conditions: protein: recombinant; tags: N-terminal GST; dsDNA, one strand shown
ETV1, sequence (P50549 whole entry): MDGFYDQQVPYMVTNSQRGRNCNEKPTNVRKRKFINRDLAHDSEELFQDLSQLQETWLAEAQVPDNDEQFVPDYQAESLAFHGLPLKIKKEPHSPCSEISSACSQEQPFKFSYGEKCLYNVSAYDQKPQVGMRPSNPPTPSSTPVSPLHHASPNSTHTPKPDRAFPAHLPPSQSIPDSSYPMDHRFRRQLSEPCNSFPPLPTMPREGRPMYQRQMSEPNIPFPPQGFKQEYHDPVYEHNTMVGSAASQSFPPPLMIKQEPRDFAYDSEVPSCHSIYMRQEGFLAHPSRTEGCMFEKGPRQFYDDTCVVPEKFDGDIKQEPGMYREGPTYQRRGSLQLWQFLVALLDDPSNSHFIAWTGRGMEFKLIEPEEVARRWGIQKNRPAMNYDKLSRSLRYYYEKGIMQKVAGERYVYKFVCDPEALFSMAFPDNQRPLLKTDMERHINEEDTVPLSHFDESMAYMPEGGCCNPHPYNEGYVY
Summary of the method: as §1

## TTTGCC
[1]
  binding signal: 1.42 fold enrichment (6-mer frequency, TF over GST control)
[2]
  binding signal: 1.26 fold enrichment (6-mer frequency, TF over GST control)
[3]
  binding signal: 1.2 fold enrichment (6-mer frequency, TF over GST control)
[4]
  binding signal: 1.26 fold enrichment (6-mer frequency, TF over GST control)
[5]
  binding signal: 1.23 fold enrichment (6-mer frequency, TF over GST control)
[6]
  binding signal: 1.22 fold enrichment (6-mer frequency, TF over GST control)
[7]
  binding signal: 1.23 fold enrichment (6-mer frequency, TF over GST control)
[8]
  binding signal: 1.31 fold enrichment (6-mer frequency, TF over GST control)
[9]
  binding signal: 1.21 fold enrichment (6-mer frequency, TF over GST control)
[10]
  binding signal: 1.26 fold enrichment (6-mer frequency, TF over GST control)
[11]
  binding signal: 1.26 fold enrichment (6-mer frequency, TF over GST control)
[12]
  binding signal: 1.24 fold enrichment (6-mer frequency, TF over GST control)
[13]
  binding signal: 1.31 fold enrichment (6-mer frequency, TF over GST control)
[14]
  binding signal: 1.29 fold enrichment (6-mer frequency, TF over GST control)
[15]
  binding signal: 1.37 fold enrichment (6-mer frequency, TF over GST control)
[16]
  binding signal: 1.29 fold enrichment (6-mer frequency, TF over GST control)
[17]
  binding signal: 1.47 fold enrichment (6-mer frequency, TF over GST control)
[18]
  binding signal: 1.32 fold enrichment (6-mer frequency, TF over GST control)
[19]
  binding signal: 1.33 fold enrichment (6-mer frequency, TF over GST control)
